# Results filed as inconclusive are left out. A number with no mark means an inactive call. The source made the active and inactive calls. The call rests on the fitted dose curve; in most records, active means well fitted cell-killing curve with a large enough effect in the repeat runs; inconclusive means weak or mixed curves; inactive means no such curve, though single readings can be large or run the other way.
# Experiment: qHTS assay for identifying genotoxic compounds that show differential cytotoxicity against isogenic chicken DT40 cell lines with known DNA damage response pathways - Rad54/Ku70 mutant cell line (AID 743015); further: nearly all actives have a fitted effect of over 60% in size
# Conditions: DT40 Rad54/Ku70 mutant viability, CellTiter-Glo, 40 h; series mostly up to 66.8 µM; activity change, negative = cytotoxicity: at the top concentration
# From the text: National Center for Advancing Translational Sciences [NCATS]
# NIH Chemical Genomics Center [NCGC]
# U.S. Environmental Protection Agency [EPA]
# National Institutes of Environmental Health Sciences [NIEHS]
# National Toxicology Program [NTP]
# U.S. Food and Drug Administration [FDA]
# DNA repair pathways play a critical role in cellular homeostasis by repairing DNA damage induced by endogenous processes and xenobiotics. Isogenic chicken DT40 cell lines deficient in different DNA repair pathways can be used to identify genotoxic compounds and aid in characterizing the nature of the DNA damage induced. Two DNA repair-deficient cell lines with disrupted genes, Rad54/Ku70 or Rev3, were used to screen the Tox21 10K compound library. Possible genotoxicity was based on the presence of a significant increase in cytotoxicity in one or more of the DNA repair-deficient cell lines compared to that observed in the parental DNA repair-proficient cell line. CellTiter Glo viability assay (Promega, Madison, WI) was used to measure cell viability in these cells after compound treatment. This assay includes the data from the Rad54/Ku70 mutant cell line.
# Tox21 Assay Protocol Summary:
# 300 DT40 mutant cells in 5 uL/well were dispensed into white, solid-bottom 1536-well plates using a Multidrop Combi (ThermoFisher Scientific, Waltham, MA) dispenser. After the assay plates were incubated at 37 C/5% CO2 for approximately 0.5 hour, 23 nL of compounds dissolved in DMSO, positive controls or DMSO only was transferred into the assay plate by a pintool work station (Kalypsys, San Diego, CA). The assay plates were incubated at 37 C/5% CO2 for 40 hours. After 5 uL per well of CellTiter-Glo reagent was added into each well of the assay plates, the plates were incubated for 30 min at room temperature and the luminescence intensity of the plates was measured using a ViewLux (PerkinElmer, Shelton, CT) plate reader.
# On the % scale 0 is the no-effect control and ±100 the full control effect; potency means the concentration at half of the fitted maximal effect.
SMILES,"activity change, negative = cytotoxicity",Potency
CC(C)C(=O)OCCc1ccccc1,-17%,
CCCCCCOc1ccccc1C(N)=O,,21.1 µM (active)
CN(C)CCOCCO,9.2%,
O=Cc1ccc(Cl)c(Cl)c1,-0.752% [at 95.1 µM],
CCCOC(OCCC)OCCC,-0.966%,
CC(=O)NCc1c(I)c(NC(C)=O)c(I)c(C(=O)O)c1I,3.23%,
CC(C(=O)O)c1ccc2c(c1)CC(=O)c1ccccc1S2 (stereo not given),-1.56%,
N[C@@H](CCC(=O)N[C@@H](CS)C(=O)NCC(=O)O)C(=O)O,-18.5%,
O=C(CCN1CCN(CCO)CC1)N1c2ccccc2Sc2ccc(C(F)(F)F)cc21,,29.8 µM (active)
CC/C=C\CC1=C(C)CCC1=O,11.5%,
CN(CCOc1ccc(NS(C)(=O)=O)cc1)CCc1ccc(NS(C)(=O)=O)cc1,,13.3 µM (active)
COc1ccc(OC)c(Cl)c1,5.18%,
CC(C)OC(=O)CCCCC(=O)OC(C)C,-15%,
CN1C(C)(C)CCCC1(C)C,1.05%,
CCCCCCCC/C=C\CCCCCCCC(=O)OCCCC,-4.73% [at 30.7 µM],
c1ccc2nccnc2c1,,63.1 µM (active)
CC1(CO)CN(c2ccccc2)NC1=O (stereo not given),1.35%,
COCCOCCOCCOCCOCCO,-12.4%,
CCOc1cc(NC(C)=O)ccc1C(=O)OC,7.24%,
CCC(C=O)CC,5.28% [at 95.1 µM],

SMILES,"activity change, negative = cytotoxicity",Potency
Nc1nnc(-c2cccc(Cl)c2Cl)c(N)n1,12.7%,
CC(C)(C)NC(N)=O,7.15%,
CC(=O)CCCCn1c(=O)c2c(ncn2C)n(C)c1=O,5.34% [at 30.7 µM],
O=C(O)c1ccc(Cl)cc1Cl,2.52% [at 95.1 µM],
CC(C)(C)OC(=O)c1ccc(O)cc1,-6.4%,
NS(=O)(=O)c1ccc(NC(=O)CCC(=O)O)cc1,-4.2%,
CC1=C(C(=O)O)N2C(=O)[C@@H](NC(=O)[C@H](N)c3ccc(O)cc3)[C@H]2SC1,0.359% [at 30.7 µM],
O=C(NCCc1c[nH]c2ccccc12)c1cccnc1,-7.99%,
CCOCCOCCOCC,1.97%,
COC(=O)CCCCCCCC(=O)OC,-6.89%,
CC1(C)S[C@@H]2[C@H](N=CN3CCCCCC3)C(=O)N2[C@H]1C(=O)O,6.51%,
CC(=O)N[C@@H](CCC(=O)O)C(=O)O,5.36%,
C=C(C)C(=O)OCCNC(C)(C)C,0.279%,
CC(=O)Nc1cccc(C)c1,9.22% [at 95.1 µM],
C=C(C)C1CCC(C)(O)CC1 (stereo not given),-6.73%,
COc1cc2c(cc1OC)[C@@H]1CC(=O)[C@@H](CC(C)C)CN1CC2,,29.8 µM (active)
Brc1ccc(-c2ccccc2)cc1,1.67%,
O=C(O)c1cc(Br)c(O)c(Br)c1,-20.5%,
CCOC(=O)/C=C/c1ccccc1,6.99%,
O=C(O)c1cc(Cl)cc([N+](=O)[O-])c1Cl,1.38%,

# From PubChem BioAssay (Tox21)
